SMILES strings stand for the structures. Results filed as inconclusive are left out. Active and inactive are the calls of the source. Unless noted, calls follow the shape of the dose curve; as a rule, active = well fitted curve in the direction sought with a large enough effect in the repeat runs; inconclusive = weak or mixed curves; inactive = no such curve, though single readings can be large; an effect the other way counts as inactive or inconclusive.

The target in test [1] is Acetylcholinesterase (Homo sapiens) (UniProt P22303). The test can be described thus: Acetylcholinesterase (AChE) small molecule antagonists: colormetric cell-based qHTS assay (AID 1347395; calls by dose curve; also: nearly all actives have a fitted effect of over 30% in size; also: potency is read from the fitted curve at half-maximal effect). A digest of the protocol:
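Neuroblastoma line SH-SY5Y supplied the enzyme; cells were preincubated with compound for 30 min at 37 C and 5% CO2. Acetylthiocholine with DTNB was then added for 90 min at 37 C, and thiocholine was measured by colour.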
(In general: Quantitative high-throughput screening tests each substance at several concentrations.)

The target is the same in test [2]. The test can be described thus: Acetylcholinesterase (AChE) small molecule antagonists: fluorescence cell-based qHTS assay (AID 1347398; calls by dose curve; also: nearly all actives have a fitted effect of over 50% in size; also: potency is read from the fitted curve at half-maximal effect). Particulars: Potency: AChE activity. Summed up: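 Endogenous acetylcholinesterase of SH-SY5Y neuroblastoma cells is measured in situ. After overnight attachment and 30 min compound exposure, cells receive acetylthiocholine and Thiolite Green; fluorescence is read after 40 min at room temperature.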

Test [3] shares this target. Description: Acetylcholinesterase (AChE) small molecule antagonists: enzyme-based qHTS assay with human liver microsomes (AID 1347399; calls by dose curve; also: nearly all actives have a fitted effect of over 60% in size). Conditions: Potency: qHTS inhibition. A digest of the protocol:
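Recombinant human AChE (50 mU/mL in the enzyme mix) and human liver microsomes (0.25 mg/mL final) were preincubated with compound and NADPH (0.25 mg/mL final) for 30 min at 37 C. Acetylthiocholine/DTNB was then added; thiocholine was read colorimetrically after 10 min at room temperature.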

For test [4], the target named is Cytochrome P450 2D6 (Homo sapiens) (UniProt P10635). The test can be described thus: Cytochrome P450 Family 2 Subfamily D Member 6 (CYP2D6) small molecule antagonists: luciferase reporter qHTS assay (AID 1671196). Also: nearly all actives have a fitted effect of over 50% in size. Also: potency is read from the fitted curve at half-maximal effect. Summed up:
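Cell-free P450-Glo system: CYP2D6 with proluciferin substrate was pre-incubated with compound for 10 min, then reacted with NADPH regeneration for 1 h at room temperature. Luciferin product was detected after 20 min, and data were reported as relative luminescence units.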
(Reporter assays use an easily measured gene product as a stand-in for the process of interest.)

The target in test [5] is Cytochrome P450 2C19 (Homo sapiens) (UniProt P33261). Description: Cytochrome P450 Family 2 Subfamily C Member 19 (CYP2C19) small molecule antagonists: luciferase reporter qHTS assay (AID 1671197). Also: nearly all actives have a fitted effect of over 65% in size. Also: potency is read from the fitted curve at half-maximal effect. A digest of the protocol: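 Quantitative high-throughput screen of the Tox21 library using CYP2C19 with proluciferin substrate. Reaction: NADPH regeneration, 37C, 1 h, after 10 min compound preincubation at room temperature. Readout: luminescence.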
Sequence of Cytochrome P450 2C19 (Homo sapiens) (P33261 whole entry, looked up): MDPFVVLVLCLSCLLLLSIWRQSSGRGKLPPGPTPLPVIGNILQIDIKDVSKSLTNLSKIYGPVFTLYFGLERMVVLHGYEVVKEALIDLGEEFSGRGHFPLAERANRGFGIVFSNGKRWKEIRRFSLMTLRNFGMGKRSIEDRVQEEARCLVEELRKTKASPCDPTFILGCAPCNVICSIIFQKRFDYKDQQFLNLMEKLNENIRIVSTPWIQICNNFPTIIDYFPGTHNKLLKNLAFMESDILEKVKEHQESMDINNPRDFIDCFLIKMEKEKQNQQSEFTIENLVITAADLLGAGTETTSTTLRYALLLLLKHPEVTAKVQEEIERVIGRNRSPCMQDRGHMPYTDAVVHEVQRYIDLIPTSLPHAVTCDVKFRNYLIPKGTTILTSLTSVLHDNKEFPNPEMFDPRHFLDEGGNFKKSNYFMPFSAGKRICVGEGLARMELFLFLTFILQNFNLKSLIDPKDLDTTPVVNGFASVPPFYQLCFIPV

For test [6], the target named is Cytochrome P450 2C9 (Homo sapiens) (UniProt P11712). Description: Cytochrome P450 Family 2 Subfamily C Member 9 (CYP2C9) small molecule antagonists: luciferase reporter qHTS assay (AID 1671198). Also: nearly all actives have a fitted effect of over 50% in size. Also: potency is read from the fitted curve at half-maximal effect. Summed up:
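P450-Glo proluciferin substrate with CYP2C9 enzyme; 10 min RT preincubation, then NADPH regeneration 1 h at 37C; luciferin detection reagent 20 min RT, luminescence in relative luminescence units.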

Test [7] deals with Voltage-gated inwardly rectifying potassium channel KCNH2 (Homo sapiens) (UniProt Q12809). Description: Human Ether-a-go-go-Related Gene (hERG) channel small molecule antagonists: fluorescence cell-based qHTS assay (AID 1671200). Also: nearly all actives have a fitted effect of over 50% in size. Also: potency is read from the fitted curve at half-maximal effect. A digest of the protocol:
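Measured: Tl+ flux via fluorescence (480/540 nm) in hERG-expressing U2OS cells after 1 h dye loading at room temperature.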

Test [8] addresses Cytochrome P450 1A2 (Homo sapiens) (UniProt P05177). The test can be described thus: Cytochrome P450 Family 1 Subfamily A Member 2 (CYP1A2) small molecule antagonists: luciferase reporter qHTS assay (AID 1671199). Also: nearly all actives have a fitted effect of over 50% in size. Also: potency is read from the fitted curve at half-maximal effect. Summed up: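 P450-Glo CYP1A2 enzyme–proluciferin substrate mix with compound 10 min at room temperature, then NADPH regeneration 1 h at room temperature. Luciferin detection reagent added, luminescence read after 20 min; furafylline positive control.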

Test [9] deals with Cytochrome P450 3A4 (Homo sapiens) (UniProt P08684). Description: Cytochrome P450 Family 3 Subfamily A Member 4 (CYP3A4) small molecule antagonists: luciferase reporter qHTS assay (AID 1671201). Also: nearly all actives have a fitted effect of over 50% in size. Also: potency is read from the fitted curve at half-maximal effect. A digest of the protocol: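 Setup: enzyme-substrate mix, compound pin transfer, 10 min RT. Reaction: NADPH regeneration solution, 1 h RT. Readout: detection reagent stops turnover, luminescence measured after 20 min, expressed in relative luminescence units.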
Sequence of Cytochrome P450 3A4 (Homo sapiens) (P08684 whole entry, looked up): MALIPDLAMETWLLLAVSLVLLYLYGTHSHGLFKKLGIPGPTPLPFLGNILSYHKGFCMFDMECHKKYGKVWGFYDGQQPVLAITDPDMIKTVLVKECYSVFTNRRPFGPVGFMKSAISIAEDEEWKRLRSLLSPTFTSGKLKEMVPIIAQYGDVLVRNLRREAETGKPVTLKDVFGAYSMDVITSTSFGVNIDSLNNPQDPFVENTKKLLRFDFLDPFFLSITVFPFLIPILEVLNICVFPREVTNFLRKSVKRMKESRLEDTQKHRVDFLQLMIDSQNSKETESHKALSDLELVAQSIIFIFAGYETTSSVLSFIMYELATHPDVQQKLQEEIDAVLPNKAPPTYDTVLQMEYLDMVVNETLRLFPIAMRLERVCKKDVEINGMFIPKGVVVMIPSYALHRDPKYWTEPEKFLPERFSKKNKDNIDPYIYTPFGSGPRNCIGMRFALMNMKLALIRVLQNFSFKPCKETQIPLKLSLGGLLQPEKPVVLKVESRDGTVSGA

Test [10] deals with Acetylcholinesterase (Homo sapiens) (UniProt P22303). Description: Acetylcholinesterase (AChE) small molecule antagonists: enzyme-based qHTS assay (AID 1347397; calls by dose curve; also: nearly all actives have a fitted effect of over 55% in size). Particulars: Potency: AChE enzyme activity inhibition. Summed up: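 Enzyme inhibition was scored from DTNB-detected thiocholine formed by recombinant human AChE acting on acetylthiocholine. The 30 min compound preincubation and 10 min substrate reaction were both run at room temperature, with DMSO as vehicle control.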
Sequence of Acetylcholinesterase (Homo sapiens) (P22303 whole entry, looked up): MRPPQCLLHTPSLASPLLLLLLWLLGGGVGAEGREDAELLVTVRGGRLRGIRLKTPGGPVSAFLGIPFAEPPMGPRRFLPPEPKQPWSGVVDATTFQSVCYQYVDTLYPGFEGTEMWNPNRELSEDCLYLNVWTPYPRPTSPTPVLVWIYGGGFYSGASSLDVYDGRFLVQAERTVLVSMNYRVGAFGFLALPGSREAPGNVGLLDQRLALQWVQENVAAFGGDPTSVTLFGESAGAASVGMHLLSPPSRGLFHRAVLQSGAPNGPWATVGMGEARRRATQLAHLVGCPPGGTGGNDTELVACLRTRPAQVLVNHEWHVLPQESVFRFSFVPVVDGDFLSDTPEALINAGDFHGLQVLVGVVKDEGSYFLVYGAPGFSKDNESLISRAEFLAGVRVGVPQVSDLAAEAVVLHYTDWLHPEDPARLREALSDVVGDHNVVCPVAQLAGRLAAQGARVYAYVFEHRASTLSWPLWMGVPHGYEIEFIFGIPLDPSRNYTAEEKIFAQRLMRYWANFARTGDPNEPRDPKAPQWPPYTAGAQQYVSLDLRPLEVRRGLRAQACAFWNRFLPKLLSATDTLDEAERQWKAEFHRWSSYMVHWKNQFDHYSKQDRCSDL

Sequence of Cytochrome P450 2D6 (Homo sapiens) (P10635 whole entry, looked up): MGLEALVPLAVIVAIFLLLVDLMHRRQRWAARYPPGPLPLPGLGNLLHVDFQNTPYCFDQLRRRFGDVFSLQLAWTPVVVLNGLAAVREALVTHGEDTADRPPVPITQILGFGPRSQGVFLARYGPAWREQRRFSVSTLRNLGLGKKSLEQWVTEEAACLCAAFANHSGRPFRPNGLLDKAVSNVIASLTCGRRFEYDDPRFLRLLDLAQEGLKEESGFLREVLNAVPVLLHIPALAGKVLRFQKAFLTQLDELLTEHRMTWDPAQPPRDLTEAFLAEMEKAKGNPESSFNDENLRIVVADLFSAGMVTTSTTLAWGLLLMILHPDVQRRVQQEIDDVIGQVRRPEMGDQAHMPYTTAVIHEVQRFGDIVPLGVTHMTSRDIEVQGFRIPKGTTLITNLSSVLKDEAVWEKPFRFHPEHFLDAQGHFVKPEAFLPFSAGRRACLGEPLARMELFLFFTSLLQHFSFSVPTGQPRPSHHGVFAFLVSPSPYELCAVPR
Sequence of Cytochrome P450 1A2 (Homo sapiens) (P05177 whole entry, looked up): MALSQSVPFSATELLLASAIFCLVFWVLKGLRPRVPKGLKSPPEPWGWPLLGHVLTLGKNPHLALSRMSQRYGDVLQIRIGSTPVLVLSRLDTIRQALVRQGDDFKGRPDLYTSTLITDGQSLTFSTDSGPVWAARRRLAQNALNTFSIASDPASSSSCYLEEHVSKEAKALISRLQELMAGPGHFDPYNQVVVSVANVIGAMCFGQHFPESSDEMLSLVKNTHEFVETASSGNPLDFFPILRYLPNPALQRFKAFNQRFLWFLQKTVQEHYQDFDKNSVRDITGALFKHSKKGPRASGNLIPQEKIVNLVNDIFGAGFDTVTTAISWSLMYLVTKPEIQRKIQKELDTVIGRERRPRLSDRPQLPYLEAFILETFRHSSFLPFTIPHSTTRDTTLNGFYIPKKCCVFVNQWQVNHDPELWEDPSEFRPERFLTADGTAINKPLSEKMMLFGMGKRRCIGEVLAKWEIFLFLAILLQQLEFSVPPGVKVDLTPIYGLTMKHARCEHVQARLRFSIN
Sequence of Voltage-gated inwardly rectifying potassium channel KCNH2 (Homo sapiens) (Q12809 whole entry, looked up): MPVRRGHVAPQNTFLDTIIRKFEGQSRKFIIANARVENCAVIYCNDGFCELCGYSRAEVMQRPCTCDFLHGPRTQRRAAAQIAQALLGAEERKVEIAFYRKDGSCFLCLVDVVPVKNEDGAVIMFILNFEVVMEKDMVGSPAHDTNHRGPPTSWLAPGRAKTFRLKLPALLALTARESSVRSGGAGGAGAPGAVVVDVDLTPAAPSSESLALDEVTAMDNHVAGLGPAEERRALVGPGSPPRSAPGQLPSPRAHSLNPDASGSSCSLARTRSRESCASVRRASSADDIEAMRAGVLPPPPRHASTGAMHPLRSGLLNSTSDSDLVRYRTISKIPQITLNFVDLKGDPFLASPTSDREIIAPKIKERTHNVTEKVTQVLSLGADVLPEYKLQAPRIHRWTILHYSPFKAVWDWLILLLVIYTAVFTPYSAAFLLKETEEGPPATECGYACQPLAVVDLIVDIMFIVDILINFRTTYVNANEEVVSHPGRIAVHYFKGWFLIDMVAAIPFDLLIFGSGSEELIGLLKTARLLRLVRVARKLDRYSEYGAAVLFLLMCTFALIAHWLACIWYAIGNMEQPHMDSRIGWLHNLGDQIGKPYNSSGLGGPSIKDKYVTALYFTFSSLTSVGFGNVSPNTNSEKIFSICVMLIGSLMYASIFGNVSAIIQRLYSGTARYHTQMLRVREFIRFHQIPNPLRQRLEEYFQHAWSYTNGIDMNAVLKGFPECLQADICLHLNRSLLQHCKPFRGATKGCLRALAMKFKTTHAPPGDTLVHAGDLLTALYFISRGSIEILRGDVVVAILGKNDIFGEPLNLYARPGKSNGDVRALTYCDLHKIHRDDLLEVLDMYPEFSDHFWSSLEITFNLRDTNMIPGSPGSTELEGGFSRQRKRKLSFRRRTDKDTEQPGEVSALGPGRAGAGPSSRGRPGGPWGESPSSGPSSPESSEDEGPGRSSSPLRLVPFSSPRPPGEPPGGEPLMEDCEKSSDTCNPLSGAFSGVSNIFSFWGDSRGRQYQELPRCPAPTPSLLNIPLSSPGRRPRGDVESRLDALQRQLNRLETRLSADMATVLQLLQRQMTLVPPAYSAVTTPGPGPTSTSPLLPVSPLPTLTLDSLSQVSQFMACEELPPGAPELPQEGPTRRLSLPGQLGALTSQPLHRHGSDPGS
Sequence of Cytochrome P450 2C9 (Homo sapiens) (P11712 whole entry, looked up): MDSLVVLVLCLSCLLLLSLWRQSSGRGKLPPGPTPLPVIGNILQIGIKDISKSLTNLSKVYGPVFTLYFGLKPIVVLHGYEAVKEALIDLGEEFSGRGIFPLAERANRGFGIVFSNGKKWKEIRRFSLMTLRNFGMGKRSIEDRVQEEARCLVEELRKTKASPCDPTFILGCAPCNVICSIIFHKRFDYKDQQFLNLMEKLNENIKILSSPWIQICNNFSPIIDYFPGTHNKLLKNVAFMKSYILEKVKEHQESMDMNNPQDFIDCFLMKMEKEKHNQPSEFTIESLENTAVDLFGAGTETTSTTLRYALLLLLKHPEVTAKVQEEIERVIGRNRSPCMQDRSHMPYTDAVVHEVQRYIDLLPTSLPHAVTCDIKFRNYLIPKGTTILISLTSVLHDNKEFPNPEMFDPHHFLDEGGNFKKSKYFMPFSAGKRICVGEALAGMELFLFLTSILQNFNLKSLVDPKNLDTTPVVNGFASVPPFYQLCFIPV

With `O=S(=O)(O)C(F)(F)C(F)(F)C(F)(F)C(F)(F)F`, the Potency result in test [1], in test [2], in [3] and in [7] was “inactive” in each case. The Potency is 59.8 µM (active) in test [4], 33.6 µM (active) in [5] and 17.9 µM (active) in test [6].

On to `O=C1C(Cl)C(CCl)CN1c1cccc(C(F)(F)F)c1` (centres undefined), for which the Potency result in [1], in test [2], in [3], in [6] and in [9] was “inactive” throughout. In addition, the Potency in test [5] is 8.94 µM (active); in test [8], 1 µM (active).

Take `NC(=O)C(Cl)(Cl)Cl`: the Potency result in test [10], in test [2], in test [3], in test [4], in [5] and in test [6] was “inactive” in each case. The Potency result in [7] and in [9] was “inactive” throughout.

With `Clc1cc(Cl)c(Cl)c(Cl)c1`, the Potency result in test [10], in [2], in test [3], in [4], in test [5] and in test [6] was “inactive” throughout. Besides, the Potency result in test [7] and in test [9] was “inactive” each time.

For the compound `O=[N+]([O-])c1ccccc1CCl`, the Potency entry in [1], in [2], in [3], in test [6], in test [7] and in test [9] was “inactive” each time.

On to `CC(C)N(C(=O)COc1nnc(C(F)(F)F)s1)c1ccc(F)cc1`, for which the Potency was 39.9 µM (active) in [1], 1 µM (active) in test [5], 35.6 µM (active) in test [6] and 39.9 µM (active) in [8]. The Potency entry in test [3], in test [4], in test [7] and in test [9] was “inactive” each time.

With `CC(C)(OO)c1ccccc1`, the Potency result in test [10], in [2], in test [3], in test [4] and in test [7] was “inactive” throughout. The Potency in test [5] was 35.6 µM (active); in [6], 39.9 µM (active); in test [8] it was 25.2 µM (active).

Take `Cc1ccc(N)cc1C`: the Potency result in test [10], in [2], in test [3] and in [7] was “inactive” each time. Further, the Potency was 5.07 µM (active) in [4], 28.5 µM (active) in test [5] and 4.52 µM (active) in test [8].

With `COCC(C)N(C(=O)CCl)c1c(C)csc1C` (centres undefined), the Potency entry in test [10], in test [2], in test [3], in test [4], in test [7] and in [9] was “inactive” each time. Moreover, the Potency is 6.33 µM (active) in test [5] and 7.96 µM (active) in test [6].

As for `Cl/C=C\C[N+]12CN3CN(CN(C3)C1)C2`, the Potency entry in test [10], in [2], in [3], in [5], in test [6] and in test [8] was “inactive” in each case. Moreover, the Potency entry in test [7] and in test [9] was “inactive” in each case. The Potency in test [4] was 71 µM (active).

Consider `ClC=C(Cl)Cl`, for which the Potency entry in test [10], in test [2], in [3], in test [4], in test [5] and in [6] was “inactive” throughout. In addition, the Potency result in [8], in test [7] and in test [9] was “inactive” each time.

`CCCCCCCCCC(=O)O[C@H]1CC[C@H]2[C@@H]3CCC4=CC(=O)CC[C@@H]4[C@H]3CC[C@]12C`: the Potency entry in test [10], in [2], in test [3], in [4], in test [8] and in [7] was “inactive” each time. Besides, the Potency is 21.9 µM (active) in test [5] and 15.5 µM (active) in test [6].

With `CCOS(C)(=O)=O`, the Potency result in [1], in test [2], in [3], in test [5], in test [6] and in [8] was “inactive” each time. The Potency entry in test [7] and in [9] was “inactive” in each case.

Regarding `CCOC(=O)COc1cc(-c2nn(C)c(OC(F)F)c2Cl)c(F)cc1Cl`, the Potency result in test [1], in [2] and in test [3] was “inactive” in each case. Also, the Potency was 31.7 µM (active) in test [5], 6.33 µM (active) in test [6], 1.78 µM (active) in test [8] and 34.7 µM (active) in [7].

Turning to `CC(C)(C)c1cc([N+](=O)[O-])cc([N+](=O)[O-])c1O`, the Potency entry in test [10], in [2], in [3], in test [4], in [7] and in test [9] was “inactive” throughout. In addition, the Potency in test [5] is 56.2 µM (active); in test [6] it was 17.8 µM (active); in test [8] it was 56.2 µM (active).

Consider `O=C1CN=C(c2ccccc2)c2cc(Cl)ccc2N1CC1CC1`, for which the Potency result in test [1] and in test [3] was “inactive” in each case. Further, the Potency was 29.7 µM (active) in test [2], 6.64 µM (active) in [5] and 26.4 µM (active) in test [6].

For `CCO[C@H]1O[C@@H]2OC3(C)CC[C@H]4[C@H](C)CC[C@@H]([C@H]1C)[C@@]24OO3`, the Potency result in test [10], in test [2], in test [3], in [4] and in test [7] was “inactive” each time. Moreover, the Potency was 21.9 µM (active) in test [5] and 11 µM (active) in test [6].

With `O=C(O)c1ccccc1C(=O)Nc1cccc2ccccc12`, the Potency entry in [10], in test [2], in test [3] and in test [7] was “inactive” throughout. The Potency in [4] is 31.7 µM (active); in test [5], 15.9 µM (active); in test [6], 17.8 µM (active); in test [8], 12.6 µM (active).

On to `CC(c1ccc(O)cc1)(c1ccc(O)cc1)c1ccc(O)cc1`, for which the Potency entry in test [10], in [2], in test [3], in test [8] and in [7] was “inactive” throughout. Also, the Potency in test [4] is 71 µM (active); in test [5] it was 28.3 µM (active); in test [6], 10 µM (active); in [9] it was 31.7 µM (active).

Regarding `N#Cc1ccc(Cl)cc1`, the Potency result in [10], in [2], in test [3], in test [4], in test [5] and in test [6] was “inactive” in each case. Moreover, the Potency entry in test [8], in test [7] and in test [9] was “inactive” throughout.

With `COc1cc(Cl)c(OC)cc1Cl`, the Potency entry in test [10], in test [2], in [3], in [4] and in test [7] was “inactive” each time. In addition, the Potency in test [5] is 79.6 µM (active); in test [6], 71 µM (active); in test [8] it was 12.6 µM (active); in [9], 15.9 µM (active).

The record behind these values is PubChem BioAssay (Tox21).
